Measurements as given in PubChem BioAssay (EPA / NIEHS).
Results filed as inconclusive are left out. The source made the active and inactive calls. Rule for the calls: active = hit-call score of the fitted dose curve at least 0.9, where 1 is the maximum; inconclusive = response in the unintended direction; inactive = score below 0.9.

Each compound was assayed against Nuclear receptor subfamily 1 group I member 2 (Homo sapiens) (UniProt O75469) (assay: ATG_PXR_TRANS: Attagene TRANS-FACTORIAL HepG2 Assay for human Pregnane X Receptor (PXR) (AID 2283008)).
Sequence of Nuclear receptor subfamily 1 group I member 2 (Homo sapiens) (O75469 whole entry, looked up): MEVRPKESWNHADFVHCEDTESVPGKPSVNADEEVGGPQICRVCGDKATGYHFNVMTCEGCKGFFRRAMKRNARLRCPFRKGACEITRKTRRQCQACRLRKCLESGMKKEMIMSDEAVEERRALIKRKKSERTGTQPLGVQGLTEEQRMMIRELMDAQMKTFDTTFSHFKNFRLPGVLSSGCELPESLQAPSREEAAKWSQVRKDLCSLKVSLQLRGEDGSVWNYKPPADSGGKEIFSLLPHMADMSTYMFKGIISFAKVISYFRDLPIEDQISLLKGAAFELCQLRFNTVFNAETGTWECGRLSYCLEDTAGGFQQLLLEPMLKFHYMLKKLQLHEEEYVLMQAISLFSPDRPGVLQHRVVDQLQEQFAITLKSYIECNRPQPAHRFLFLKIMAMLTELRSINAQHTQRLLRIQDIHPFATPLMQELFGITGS
Experimental: ATG_TRANS is a cell-based, multiplexed-readout assay that uses HepG2, a human liver cell line, with measurements taken at 24 hours after chemical dosing in a 24-well plate.ATG_PXR_TRANS is one of 30 assay component(s) measured or calculated from the ATG_TRANS assay. It is designed to make measurements of mRNA induction, a form of inducible reporter, as detected with fluorescence intensity signals by Reverse transcription polymerase chain reaction (RT-PCR) and Capillary electrophoresis technology.Data from the assay component ATG_PXR_TRANS was analyzed into 1 assay endpoint. This assay endpoint, ATG_PXR_TRANS, was analyzed in the positive analysis fitting direction relative to DMSO as the negative control and baseline of activity. Using a type of inducible reporter, measures of mRNA for gain-of-signal activity can be used to understand the reporter gene at the transcription factor-level as they relate to the gene NR1I2. Furthermore, this assay endpoint can be referred to as a primary readout, because this assay has produced multiple assay endpoints where this one serves a reporter gene function. To generalize the intended target to other relatable targets, this assay endpoint is annotated to the nuclear receptor intended target family, where the subfamily is non-steroidal.
Human liver HepG2 cells are transiently transfected with multiple reporter transcription units (MRTUs) in 6-well plates using FuGene 6 reagent (Roche; 3 ml FuGene/1 mg DNA). The MRTU constructs are regulated by a cis-regulating element (promoter). […] A major difference between the CIS and TRANS system is that in CIS activities of endogenous TFs are measured, whereas the TRANS assay evaluates changes in activities of exogenous, chimeric NR-Gal4 proteins. […] At the end of 24 hour incubation, total RNA was isolated using TriZol reagent (Invitrogen). The isolated RNA is then reverse-transcribed using oligo(dT) primer and Mo-MLV reverse transcriptase (Invitrogen) with DNAse I (Ambion) treatment for 30 min. The one-tenth of the produced cDNA was amplified by PCR using Taq DNA polymerase (Invitrogen) and two reporter sequence-specific primers. The PCR products were fluorescently labeled by primer extension with 6-arboxyfluorescein (6-FAM) 5'-labeled reporter sequence-specific primer (2 min at 95 C, 20 s at 68 C and 10 min at 72 C) and these products were digested with 5U of HpaI (New England Biolabs) for 2h at 37 C. The fragments were purified using Qiaquick PCR columns (Qiagen), analyzed on an ABI 3130xL genetic analyzer (Applied Biosystems) with peak positions identified by using a set of X-rhodamine (ROX)-labeled MapMarker1000 molecular weight standards (BioVentures). The raw capillary electrophoresis data was processed using Attagraph software (Attagene).
For CC(C)(COC(=O)c1ccccc1)COC(=O)c1ccccc1, the outcome was “inactive”.
For CC1CCC2CC1C2(C)C (stereo not given), the outcome was “inactive”.
In the case of Nc1ccc(S(N)(=O)=O)cc1, the outcome is reported as “inactive”.
In the case of CC(CCO)CCc1ccccc1 (stereo not given), the AC50 is reported as 48.2 µM (active).
In the case of Cc1ccc(C=O)cc1, the outcome is reported as “inactive”.
In the case of CC1(C)OC[C@@H]2O[C@@]3(C(=O)O)OC(C)(C)O[C@H]3[C@@H]2O1, the outcome is reported as “inactive”.
In the case of CCO[Si](CCCS)(OCC)OCC, the outcome is reported as “inactive”.
With CC1(C)[C@H](C(=O)OCc2cccc(Oc3ccccc3)c2)[C@@H]1C=C(Cl)Cl the outcome was “inactive”.
With CC(=O)C(C)=O the outcome was “inactive”.
In the case of CC(C)(C)NC(N)=O, the outcome is reported as “inactive”.
In the case of Cc1ccccc1C=O, the AC50 is reported as 20.9 µM (active).
For CC1COc2ccccc2N1C(=O)C(Cl)Cl (stereo not given), the AC50 was 6.46 µM (active).
With O=C1C(c2[nH]c3ccc(S(=O)(=O)O)cc3c2O)=Nc2ccc(S(=O)(=O)O)cc21 the outcome was “inactive”.
C=CC(=O)OCCOCCOCC was tested, and the AC50 was 40 µM (active).
With OCc1cccnc1 the outcome was “inactive”.
For CC(C)[C@H]1CC[C@@H](C)CC1=O, the outcome was “inactive”.
CCCc1c(OCCCOc2ccc(OCC(=O)O)cc2)ccc(C(C)=O)c1O was tested, and the AC50 was 26.6 µM (active).
With O=[N+]([O-])c1ccc(Nc2ccc(Nc3ccccc3)c(S(=O)(=O)O)c2)c([N+](=O)[O-])c1 the AC50 was 22.9 µM (active).
For CCN(CC)c1ccc(C(=C2C=CC(=[N+](CC)CC)C=C2)c2ccc(S(=O)(=O)O)cc2S(=O)(=O)[O-])cc1, the outcome was “inactive”.
With Nc1nc2ccc([N+](=O)[O-])cc2s1 the outcome was “inactive”.
C=C(C)C(=O)NCCCN(C)C was tested, and the outcome was “inactive”.
With CC(=O)[O][Al][O]C(C)=O the outcome was “inactive”.
O=S(=O)(O)NC1CCCCC1 was tested, and the outcome was “inactive”.
For O=C(O)CCCCC1CCSS1 (stereo not given), the outcome was “inactive”.
With CC(C)=CCC[C@](C)(O)[C@@H]1CC=C(C)CC1 the AC50 was 15 µM (active).
With Clc1nc(C(Cl)(Cl)Cl)c(Cl)c(Cl)c1Cl the AC50 was 21.2 µM (active).
With CCCCCCCCCCCCSC the outcome was “inactive”.
CC(=O)O[C@]1(C(C)=O)CC[C@H]2[C@@H]3C[C@H](C)C4=CC(=O)CC[C@]4(C)[C@H]3CC[C@@]21C was tested, and the outcome was “inactive”.
For C=C(C)C(=O)O[C@H]1C[C@@H]2CC[C@@]1(C)C2(C)C, the AC50 was 31.6 µM (active).
CC(C)CCCCCCCOC(=O)c1ccc(C(=O)OCCCCCCCC(C)C)c(C(=O)OCCCCCCCC(C)C)c1 was tested, and the outcome was “inactive”.
CCCCCCC#CC(=O)OC was tested, and the outcome was “inactive”.
With C=CC(C)(CCC=C(C)C)OC=O (stereo not given) the outcome was “inactive”.
CC(=O)C=CC1=C(C)CCCC1(C)C was tested, and the AC50 was 1.02 µM (active).
For CC(=O)c1c(C)cc(C(C)(C)C)cc1C, the outcome was “inactive”.
NCCCCCCN was tested, and the outcome was “inactive”.
For O=C(O)C[C@H](O)C[C@H](O)/C=C/c1c(C2CC2)nc2ccccc2c1-c1ccc(F)cc1, the outcome was “inactive”.
NC(=O)NC1NC(=O)NC1=O (stereo not given) was tested, and the outcome was “inactive”.
CO[Si](CCCn1c(=O)n(CCC[Si](OC)(OC)OC)c(=O)n(CCC[Si](OC)(OC)OC)c1=O)(OC)OC was tested, and the outcome was “inactive”.
For C=CCOC(=O)CCC1CCCCC1, the outcome was “inactive”.
For CCCCOCCOCCSC#N, the AC50 was 3.36 µM (active).
